Hits are enriched below; roughly 3.8% of the tested compounds scored in any of these assays.
TGFb inhibitor: qHTS for Inhibitors of TGF-b | HepG2 CAGA-GFP TGF-b/SMAD3 reporter, GFP fluorescence, 18 h; TGF-beta stimulated, 500 pg/mL final | Potency, µM (series often up to 46.1 µM), usual class: inhibitors | hit rate 1.2% among 410,000 | AID 588855, 2011; note: nearly all actives have a fitted effect of over 65% in size
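HEPG2 CAGA-GFP cells (1000/well, DMEM with 1% FBS) were pre-incubated 2 h at 37 degrees C, given compound by pin tool, then stimulated with TGF-beta at 500 pg/mL final for 18 h before per-cell GFP fluorescence imaging.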
ATXN viability: Viability Counterscreen for Primary qHTS for Inhibitors of ATXN expression; Potency, µM (titrated, usually from 56.7 µM), hits mostly cytotoxic; hit rate 0.49% among 400,000; S2 cells (HEK-293 line with an ATXN2-luciferase reporter) viability, CellTiter-Fluor protease fluorescence, 24 h; note: nearly all actives have a fitted effect of over 40% in size
ATXN2 expr inh: Primary qHTS for Inhibitors of ATXN expression; HEK-293 ATXN2-luciferase reporter, luminescence, 24 h; Potency, µM (top dose mostly 57 µM), usual class: inhibitors; hit rate 0.72% among 360,000; AID 1745845, 2022; note: nearly all actives have a fitted effect of over 55% in size
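ATXN2-luciferase reporter cells (luciferase flanked by upstream and downstream ATXN2 gene portions) were treated 24 h at 37 °C with compounds at up to 57 uM. SteadyGlo luminescence gave expression; GF-AFC fluorescence gave viability.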
HepG2 viability: qHTS for Inhibitors of TGF-b: Cytotox Counterscreen; AID 588856, 2011; HepG2 CAGA-GFP viability, ATP luminescence, 18 h; Potency, µM (titrated, usually from 46.1 µM), most hits filed as cytotoxic; hit rate 0.76% among 410,000
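CellTiter-Glo luminescence gave cytotoxicity after 18 hours at 37 degrees C. The cells were HepG2 CAGA-GFP in 1% FBS DMEM, stimulated with 500 pg/mL TGF-beta after compound addition. %Activity was normalised to no-cell wells (complete cell-killing) and DMSO (no toxicity), and curves were fitted and classified.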
Nrf2 inh: Nrf2 qHTS screen for inhibitors | A549 ARE-Fluc reporter, luciferase luminescence, 18-24 h | Potency, µM (top dose mostly 46 µM), most hits filed as inhibitors | hit rate 2.1% among 360,000; note: nearly all actives have a fitted effect of over 60% in size
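In this cell-based qHTS, ARE-driven firefly luciferase in A549 cells reports Nrf2 activity; the luminescent signal after BugLite lysis is the measured value, with a prior CellTiter-Fluor read for cell health.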
A549 viability: Nrf2 qHTS screen for inhibitors: counterscreen for cytotoxicity. A549 ARE-Fluc cells, CellTiter-Fluor viability, 18-24 h. Potency, µM (doses to about 46 µM), usual class: inhibitors. hit rate 0.16% among 390,000
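A549 ARE_Fluc cells in 5% FBS OPTI-MEM were exposed to compounds in concentration-response for 18-24 h at 37 deg C. Viability was read by CellTiter-Fluor fluorescence (Ex 405/Em 525) after 30 min, before the luciferase read.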
Large screens that a line does not name were inactive; ! = a repeat was not active. Calls come from the whole dose curve; as a rule, active = well fitted curve in the direction sought with a large enough effect; inconclusive = small, poorly fitted or top-dose-only effect, or another doubt; inactive = no such curve, though single readings can be large; an effect the other way counts as inactive or inconclusive.

Cc1cc(-c2onc(C)c2C(=O)N/N=C/c2ccccc2)no1	none
CC1CCc2c(sc3ncnc(SCC(=O)N(C)C4CCS(=O)(=O)C4)c23)C1 (stereo not given)	Nrf2 inh 16µM (no result: ATXN2 expr inh)
Cc1ccc(Nc2c(-c3ccc(C)o3)nc3cccc(C)n23)cc1	TGFb inhibitor inconclusive, ATXN viability inconclusive, ATXN2 expr inh inconclusive
COc1ccc(OCC(=O)N2CCN(c3nnc(-c4ccc(C)cc4)c4ccccc34)CC2)cc1	ATXN viability inconclusive, ATXN2 expr inh inconclusive, Nrf2 inh inconclusive
CCCCOc1ncnc2c1[nH]c1ccccc12	Nrf2 inh 8.2µM, A549 viability inconclusive
COc1cc(/C=N/NC(=O)c2ccc3c(c2)OCCO3)cc(Cl)c1O	none (no result: ATXN2 expr inh)
COc1cccc(C2(CSc3nnc(-c4cc(OC)c(OC)c(OC)c4)o3)OCCO2)c1	none
CCOCCCNc1ncnc2c1[nH]c1ccccc12	Nrf2 inh 23.1µM
CCCCCc1cc(=O)oc2c(C(CCN3CCCCC3)c3ccc(OC)cc3)c(OC)cc(OC)c12 (stereo not given)	TGFb inhibitor inconclusive, ATXN viability 31.6µM, ATXN2 expr inh inconclusive, HepG2 viability 11.2µM!
COc1ccc(C(=O)CSc2nc3ccccc3n2CC(=O)c2ccccc2)cc1	ATXN viability inconclusive, Nrf2 inh inconclusive
Cc1cc(N2C(=O)c3ccccc3C2=O)no1	none (no result: TGFb inhibitor, ATXN viability, ATXN2 expr inh, HepG2 viability)
Cc1cc(C)cc(C(=O)NCCc2csc(-c3ccc(C(F)(F)F)cc3)n2)c1	none (no result: ATXN viability, ATXN2 expr inh, Nrf2 inh)
O=C(COC(=O)c1ccccc1C(=O)c1ccc(Cl)c([N+](=O)[O-])c1)NC1CC1	TGFb inhibitor inconclusive, ATXN viability 28µM, ATXN2 expr inh inconclusive, HepG2 viability 16µM
COc1ccc(CNC(=O)CN(Cc2ccc(F)cc2)C(=O)c2csnn2)cc1	none
N/C(=N\OC(=O)N1CCOCC1)c1ccc(Br)cc1	Nrf2 inh inconclusive, A549 viability 13µM (no result: ATXN2 expr inh)
Cc1ccc(-c2nc(CS(=O)(=O)CC(=O)N3CCN(c4ccccc4)CC3)c(C)o2)cc1	TGFb inhibitor 11.2µM, Nrf2 inh inconclusive (no result: ATXN viability, ATXN2 expr inh)
COc1cccc(-c2csc(N3CCN(C(=S)NCC(C)C)CC3)n2)c1	TGFb inhibitor inconclusive, ATXN2 expr inh inconclusive, Nrf2 inh 18µM
CN1CCN(c2ncc(-c3cc(Cl)cc(Cl)c3Cl)c(N)n2)CC1	none (no result: TGFb inhibitor, ATXN viability, HepG2 viability, Nrf2 inh, A549 viability)
Cc1ccc(C(=O)NCCC2=CCCCC2)cc1S(=O)(=O)N1CCOCC1	Nrf2 inh inconclusive
COc1ccccc1N(C)S(=O)(=O)c1ccc(Cl)c(C(=O)Nc2ccccc2N2CCOCC2)c1	none
N#CC(C#N)=C1C(=O)N(CCN2CCCCC2)c2ccccc21	ATXN viability inconclusive
CCN(CC)CCn1nc2c3c(cccc3c1=O)-c1ccccc1-2	TGFb inhibitor inconclusive, ATXN viability inconclusive, ATXN2 expr inh 10µM, Nrf2 inh inconclusive, A549 viability 13µM
COc1cc2c(C#N)c(N3CCCC3)nc(N)c2c(N)n1	TGFb inhibitor inconclusive, Nrf2 inh inconclusive, A549 viability inconclusive
COc1ccc(/C=C2\SC(=S)N(CCC(=O)N3CCCCC3)C2=O)cc1	none
COc1ccc(S(=O)(=O)N2CCCCC2)cc1NCC(=O)Nc1ccc(C)cc1	TGFb inhibitor inconclusive, Nrf2 inh 16.4µM
Cc1cc(OCC(=O)O/N=C(\N)c2ccccc2)ccc1Br	Nrf2 inh inconclusive
COc1ccc(NC(=O)Cn2nnc(-c3ccccc3NC(=O)c3cccs3)n2)cc1	ATXN viability inconclusive, ATXN2 expr inh inconclusive, Nrf2 inh 18µM
Nc1ncnc2c1ncn2CCOc1ccccc1	TGFb inhibitor inconclusive
O=C(CCN1C(=O)/C(=C/c2ccccc2)SC1=S)N1CCCCCC1	ATXN viability inconclusive, ATXN2 expr inh inconclusive, Nrf2 inh 20.6µM, A549 viability inconclusive
CCOC(=O)c1c(S(=O)(=O)N2CCC(C(=O)N3CCN(c4cccc(C)c4C)CC3)CC2)c(C)n(C)c1C	TGFb inhibitor inconclusive, ATXN viability inconclusive, ATXN2 expr inh inconclusive (no result: Nrf2 inh)
Cc1nc2nc(SCC(=O)NC3CCC(C)CC3)nn2c(C)c1Cc1ccccc1 (stereo not given)	ATXN viability inconclusive (no result: Nrf2 inh)
COc1ccc(C(=O)Nc2ccccc2C(=O)N/N=C/c2ccncc2)cc1OC	HepG2 viability 13µM, Nrf2 inh inconclusive
COC1=C(c2ccccc2)C(=O)c2ccccc2C1=O	TGFb inhibitor 11.2µM, ATXN2 expr inh inconclusive, HepG2 viability 22.4µM (no result: ATXN viability)
CC1(C(=O)Nc2cnc3ccccc3c2)CCN1C(=O)c1ccccc1CCc1ccccc1 (stereo not given)	TGFb inhibitor inconclusive, ATXN2 expr inh 20µM (no result: Nrf2 inh, A549 viability)
CCOC(=O)c1cccc(Nc2c3c(nc4ccccc24)CCC3)c1	TGFb inhibitor inconclusive, ATXN viability inconclusive, ATXN2 expr inh inconclusive, Nrf2 inh 21µM
CN=c1scc(-c2ccc([N+](=O)[O-])cc2)n1/N=C/c1ccco1	Nrf2 inh inconclusive
CCCCCNC(=O)N1CCC(CN(Cc2ccc(Cl)cc2)Cc2ccc([N+](=O)[O-])s2)C1 (stereo not given)	ATXN2 expr inh 27µM (no result: TGFb inhibitor, ATXN viability, HepG2 viability, Nrf2 inh, A549 viability)
Cc1cc(C(=O)COc2cccnc2[N+](=O)[O-])c(C)n1-c1ccccc1	ATXN viability inconclusive, ATXN2 expr inh inconclusive, Nrf2 inh 2.9µM
CC(C)C[C@H]1CNC(=S)N1C[C@H]1CCCN1C[C@H](Cc1ccc(O)cc1)N1C[C@H](Cc2ccc(O)cc2)N(CC2CCCCCC2)C1=S	TGFb inhibitor inconclusive, ATXN viability 13µM, ATXN2 expr inh 18µM, HepG2 viability 13µM (no result: Nrf2 inh, A549 viability)
COc1ccc(OC)c(C=C2CCc3ccccc3C2=O)c1	ATXN viability inconclusive (no result: Nrf2 inh, A549 viability)
c1ccc(-c2nc(NCc3cccnc3)c3ccccc3n2)cc1	Nrf2 inh inconclusive
CC(=O)Nc1ccc(NC(=O)c2c(C)nn(Cc3ccccc3Cl)c2C)cc1	none
O=C(CSc1nccn1Cc1ccccc1)NCc1ccco1	none (no result: ATXN viability, ATXN2 expr inh, Nrf2 inh)
Oc1ccccc1C1C=C(c2ccc3c(c2)OCO3)NC(c2cccc(F)c2)N1 (stereo not given)	TGFb inhibitor inconclusive, HepG2 viability 18µM (no result: ATXN viability, ATXN2 expr inh)
O=C(CSCc1cccc(CSCC(=O)Nc2ccc3ccccc3c2)n1)Nc1ccc2ccccc2c1	TGFb inhibitor inconclusive, ATXN2 expr inh inconclusive, Nrf2 inh 13µM
O=C(NCC(c1cccnc1)N1CCN(c2ccccc2)CC1)OCc1ccccc1 (stereo not given)	none
CN(c1ccccc1)S(=O)(=O)c1nnc(NC(=O)c2ccco2)s1	Nrf2 inh 7.3µM!
